# In PubChem BioAssay:
# Active and inactive are the calls of the source.
# Experiments:
# [1] = tested on: Human papillomavirus type 1a protein E7 (residues 44-93); test: small molecules binding HPV E7 44-93 – biochemical, small-molecule microarray, residues 44-93, 635 nm fluorescence, primary screen (AID 1108); conditions: fluorescence 635 nm, higher = more signal;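 also: E7 fragment applied at 1 µg/mL in TBST for 1 h at 4 C; score combines spot fluorescence with its signal to noise ratio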
# [2] = hepatitis C replication reporter changes, two-sided – Huh7 cells, luciferase reporter, HCV replication inhibitor project, primary screen (AID 1109); conditions: Huh7 HCV replicon luciferase reporter, 48 h; higher = more signal;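 also: huh7 hepatoma cells harbouring a luciferase neomycin HCV replicon reporter; luciferase luminescence as measure of HCV replicon replication; test concentration not given here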
# [3] = target: Left-right determination factor 2 (Homo sapiens) (UniProt O00292); test: small molecules binding LEFTY2 protein – biochemical, small-molecule microarray, 635 nm fluorescence scan, primary screen (AID 1110); conditions: higher = more signal
# Sequence of Left-right determination factor 2 (Homo sapiens) (O00292 whole entry, looked up): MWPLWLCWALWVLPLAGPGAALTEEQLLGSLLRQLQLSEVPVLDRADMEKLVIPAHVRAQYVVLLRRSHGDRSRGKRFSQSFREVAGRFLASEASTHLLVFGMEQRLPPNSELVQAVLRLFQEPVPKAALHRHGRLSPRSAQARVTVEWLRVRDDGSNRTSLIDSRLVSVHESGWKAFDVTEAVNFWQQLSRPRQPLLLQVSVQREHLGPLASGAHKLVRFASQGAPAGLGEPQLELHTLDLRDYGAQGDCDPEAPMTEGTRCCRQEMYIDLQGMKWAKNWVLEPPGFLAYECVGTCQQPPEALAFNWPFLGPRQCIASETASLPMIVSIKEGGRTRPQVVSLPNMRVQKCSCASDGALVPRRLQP
# [4] = target: Calmodulin-1 (Homo sapiens) (UniProt P0DP23); test: small molecules binding calmodulin-1 with EGTA – biochemical, small-molecule microarray, Cy5-labelled CALM1, profiling panel (AID 1111); conditions: Cy5-CALM1 binding fluorescence, higher = more signal;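 also: labelled calmodulin applied in Tris saline Tween buffer holding calcium plus EGTA and DTT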
# [5] = target: Calmodulin-1 (Homo sapiens) (UniProt P0DP23); test: small molecules binding Ca-loaded calmodulin-1 – biochemical, small-molecule microarray, Cy5-labelled CALM1, plus calcium, artefact control for SMM control-protein annotation, profiling panel (AID 1112); conditions: Cy5-CALM1 binding fluorescence, higher = more signal;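 also: score merges spot fluorescence with signal to noise from triplicate slides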
# [6] = probe aWnt5a binding to arrayed compounds – biochemical, biotinylated probe, 635/667 nm fluorescence, primary screen (AID 1113); conditions: small-molecule microarray, higher = more signal;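 also: score merges 667 nm fluorescence intensity with signal-to-noise per printed feature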
# [7] = probe aShh binding to arrayed compounds – biochemical, biotinylated probe, 635/667 nm fluorescence, primary screen (AID 1114); conditions: small-molecule microarray, higher = more signal;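 also: probe is biotin-labelled aShh protein from a stem cell growth factor screen; measures binding of labelled protein to compounds printed on the slide; score merges feature fluorescence at 667 nm with signal-to-noise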
# [8] = probe aNog binding to arrayed compounds – biochemical, biotinylated probe, 635/667 nm fluorescence, primary screen (AID 1115); conditions: small-molecule microarray, higher = more signal;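 also: probe is biotinylated aNog protein used at 0.15 µg/mL for 1 h at 4 C; z-score combines 667 nm fluorescence of each spot with its signal to noise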
# [9] = target: Torsin-1A-interacting protein 1 (Homo sapiens) (UniProt Q5JTV8); test: compound microarray binding of lysate hLAP1 – cell lysate, small-molecule microarray, COS7 lysate, 635/667 nm fluorescence, primary screen (AID 1116); conditions: 635 nm fluorescence, higher = more signal
# Sequence of Torsin-1A-interacting protein 1 (Homo sapiens) (Q5JTV8 whole entry, looked up): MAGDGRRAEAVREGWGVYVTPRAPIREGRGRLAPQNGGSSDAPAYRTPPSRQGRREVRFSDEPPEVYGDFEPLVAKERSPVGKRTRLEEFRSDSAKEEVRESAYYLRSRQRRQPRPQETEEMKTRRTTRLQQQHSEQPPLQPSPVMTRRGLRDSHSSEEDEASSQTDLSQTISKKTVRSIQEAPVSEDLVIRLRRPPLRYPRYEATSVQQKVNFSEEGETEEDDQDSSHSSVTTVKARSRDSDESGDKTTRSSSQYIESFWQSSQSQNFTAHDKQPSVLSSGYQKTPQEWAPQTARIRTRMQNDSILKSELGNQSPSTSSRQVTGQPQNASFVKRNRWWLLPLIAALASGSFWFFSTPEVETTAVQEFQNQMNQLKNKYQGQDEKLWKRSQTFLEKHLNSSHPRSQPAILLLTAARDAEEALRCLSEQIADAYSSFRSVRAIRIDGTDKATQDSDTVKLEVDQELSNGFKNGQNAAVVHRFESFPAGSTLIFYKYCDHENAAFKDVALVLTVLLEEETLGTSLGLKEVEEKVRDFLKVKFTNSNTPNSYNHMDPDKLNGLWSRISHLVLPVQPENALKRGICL
# [10] = target: Alpha-bungarotoxin (Bungarus multicinctus) (UniProt P60615); test: compounds binding labelled alpha-BTX control protein – biochemical, small-molecule microarray, Alexa647 label, 635/667 nm fluorescence, artefact control for SMM control protein annotation, profiling panel (AID 1117); conditions: alpha-BTX-A647 binding fluorescence, higher = more signal
# Sequence of Alpha-bungarotoxin (Bungarus multicinctus) (P60615 whole entry, looked up): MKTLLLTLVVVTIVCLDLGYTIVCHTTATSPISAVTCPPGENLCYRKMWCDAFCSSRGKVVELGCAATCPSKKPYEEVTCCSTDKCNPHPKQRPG
# Albumin (Bos taurus) = Albumin (Bos taurus) (UniProt P02769); test: compounds binding labelled BSA control protein – biochemical, small-molecule microarray, Alexa647 label, 635/667 nm fluorescence, artefact control for SMM control protein annotation, profiling panel (AID 1118); conditions: BSA-A647 binding, fluorescence 635 nm, higher = more signal;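 also: score merges 667 nm emission intensity and signal-to-noise per printed compound spot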
# Sequence of Albumin (Bos taurus) (P02769 whole entry, looked up): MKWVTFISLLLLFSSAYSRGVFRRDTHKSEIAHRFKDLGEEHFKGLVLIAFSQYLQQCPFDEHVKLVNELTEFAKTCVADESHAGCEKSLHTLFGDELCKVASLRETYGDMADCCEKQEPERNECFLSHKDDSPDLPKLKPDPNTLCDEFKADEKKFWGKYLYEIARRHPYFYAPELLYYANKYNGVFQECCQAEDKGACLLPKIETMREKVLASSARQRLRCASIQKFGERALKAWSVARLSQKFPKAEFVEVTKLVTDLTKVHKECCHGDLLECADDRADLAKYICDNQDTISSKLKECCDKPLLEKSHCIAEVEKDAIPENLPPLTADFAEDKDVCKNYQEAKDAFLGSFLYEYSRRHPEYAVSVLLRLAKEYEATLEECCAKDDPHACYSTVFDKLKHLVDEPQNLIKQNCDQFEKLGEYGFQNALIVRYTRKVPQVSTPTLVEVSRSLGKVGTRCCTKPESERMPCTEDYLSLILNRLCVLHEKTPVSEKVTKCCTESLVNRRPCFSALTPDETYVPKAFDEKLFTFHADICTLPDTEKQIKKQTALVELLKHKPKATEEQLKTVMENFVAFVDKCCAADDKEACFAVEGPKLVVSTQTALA
# [11] = probe aXIP binding to arrayed compounds – biochemical, NeuroSMM set, 635/667 nm fluorescence, primary screen (AID 1119); conditions: small-molecule microarray, higher = more signal, called active from +8 up or from −8 down;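 also: probe is the protein aXip251-270 applied at 1 µg/mL to compound-printed slides; binding of probe to printed compounds measured as 667 nm fluorescence plus signal to noise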
# [12] = probe aNOTCH3 binding on compound microarray – biochemical, small-molecule microarray, 635/667 nm fluorescence, primary screen (AID 1120); conditions: higher = more signal;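 also: probe is a biotin-tagged antibody raised against NOTCH3 rather than NOTCH3 protein; score merges spot fluorescence near 667 nm with spot signal to noise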
# [13] = probe aNOTCH2 binding on compound microarray – biochemical, small-molecule microarray, 635/667 nm fluorescence, primary screen (AID 1121); conditions: higher = more signal;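 also: score merges feature fluorescence read at 667 nm with its signal to noise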
# [14] = target: Carbonic anhydrase 2 (Homo sapiens) (UniProt P00918); test: compounds binding carbonic anhydrase 2 – biochemical, small-molecule microarray, Alexa647-labelled CAII, profiling panel (AID 1122); conditions: CAII-A647 binding fluorescence, higher = more signal
# [15] = COS7 lysate on small-molecule microarray, probe aHis, 635 nm (AID 1123); conditions: COS7 cell lysate, fluorescence, higher = more signal;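 also: z-score combines 667nm fluorescence intensity with signal-to-noise per printed compound spot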
# [16] = probe aLAP1 signal on lysate-treated microarray – cell lysate, small-molecule microarray, COS7 lysate, primary screen (AID 1124); conditions: probe aLAP1, fluorescence, higher = more signal;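 also: lysate comes from COS7 cells expressing LAP1 and is applied at 0.3 µg/mL; score merges spot fluorescence near 667 nm with signal-to-noise over triplicate slides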
# Sam68 (KHDRBS1) = test: compounds binding KHDRBS1 protein – biochemical, small-molecule microarray, 635 nm fluorescence, primary screen (AID 1125); conditions: higher = more signal;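 also: score merges 667 nm channel intensity with signal to noise over triplicate slides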
# [17] = tested on: Chordin-like protein 2 (CHRDL2); test: compounds binding chordin-like 2 – biochemical, small-molecule microarray, 635 nm fluorescence, primary screen (AID 1126); conditions: fluorescence 635 nm, higher = more signal;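 also: printed compound slides probed with Chrdl2 protein at 4 µg/mL for 1 h at 4 C; score merges 667 nm emission intensity with signal to noise over three replicate slides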
# [18] = target: Concanavalin-A (Canavalia ensiformis) (UniProt P02866); test: compounds binding concanavalin A lectin – biochemical, small-molecule microarray, Alexa647 label, 635 nm, artefact control for SMM control protein annotation, primary screen (AID 1127); conditions: ConA-A647 binding fluorescence, higher = more signal;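 also: z combines 667 nm emission intensity with signal-to-noise across three replicate slides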
# Sequence of Concanavalin-A (Canavalia ensiformis) (P02866 whole entry, looked up): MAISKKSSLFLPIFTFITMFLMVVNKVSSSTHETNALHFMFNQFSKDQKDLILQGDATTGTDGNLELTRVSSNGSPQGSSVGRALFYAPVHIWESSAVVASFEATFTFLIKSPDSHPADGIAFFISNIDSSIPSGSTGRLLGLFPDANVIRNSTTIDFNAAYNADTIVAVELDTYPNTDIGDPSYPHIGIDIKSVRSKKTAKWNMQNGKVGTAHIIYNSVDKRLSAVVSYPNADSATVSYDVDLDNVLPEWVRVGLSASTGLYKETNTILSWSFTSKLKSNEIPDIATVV
Structure (SMILES),composite z-score [1],z-score [2],composite z-score [3],composite z-score [4],composite z-score [5],composite z-score [6],composite z-score [7],composite z-score [8],composite z-score [9],composite z-score [10],composite z-score (Albumin (Bos taurus)),composite Z-score [11],composite z-score [12],composite z-score [13],composite z-score [14],composite z-score [15],composite z-score [16],composite z-score (Sam68 (KHDRBS1)),composite z-score [17],composite z-score [18]
O=C1C2=CC[C@H]3C(=O)N(c4cccc(Oc5ccccc5)c4)C(=O)[C@H]3[C@H]2[C@H](O)[C@@H]2O[C@H]12,0.792,-4.64,0.516,0.0194,-0.32,-0.157,-0.273,-0.224,0.257,0.281,-0.0451,-0.0708 (inactive),0.0179,-0.132,-0.146,0.19,-0.0224,0.645,0.625,0.443
Cc1cc2c(c(=O)o1)[C@@H](O)[C@H]1O[C@H]1C2=O,-0.0158,0.73,0.384,-0.374,-0.876,-0.154,-0.243,-0.265,0.27,0.56,-0.293,-0.0055 (inactive),-0.0744,-0.132,-0.131,-0.243,-0.108,0.568,0.705,0.358
COC(=O)[C@@H]1CC[C@H](C)[C@@H](c2ccc(C)cc2)N1C(=O)c1ccc(C=NOC[C@@H](C)[C@H](OCc2ccccc2)C(C)C)cc1,1.09,-0.989,0.583,-0.0027,-0.607,-0.0276,-0.0553,-0.302,1.27,1.25,0.56,3.28 (inactive),0.0271,-0.185,0.239,1.29,0.247,1.29,0.43,0.736
CCCNC(=O)OC[C@H]1O[C@H](CCON=C(C)CCC(=O)OC[C@H]2O[C@H](c3ccccc3)C=C[C@@H]2Oc2ccc(OC)cc2)C=C[C@@H]1Oc1ccc(OC)cc1,-0.996,-1.17,-0.126,-0.449,-0.678,-0.0685,-0.138,-0.0039,0.23,-0.183,0.161,-0.0662 (inactive),-0.0762,-0.14,-0.459,-0.528,-0.155,-1.25,-0.181,-0.721
CCOC(=O)NN=C1C[C@@H](O)[C@@H](O)[C@@H]2[C@@H]3C(=O)N(Cc4ccccc4)C(=O)[C@@H]3CC[C@H]12,-0.0228,0.47,0.545,0.903,-0.677,-0.0529,-0.0626,-0.158,-0.273,0.405,-0.182,-0.374 (inactive),-0.183,-0.174,0.542,0.307,-0.4,-0.0882,0.194,1.12
CCOC(=O)[C@H](Cc1ccccc1)NC(=O)CCC1CC(OC(=O)NCc2ccc3c(c2)OCO3)CC2(CCCC(COC(=O)NCCc3ccccc3OC)O2)O1 (stereo not given in full),1.39,-1.11,0.816,0.627,0.157,-0.0944,-0.0471,-0.0125,0.775,1.11,0.485,-0.344 (inactive),0.0225,-0.184,0.253,1.05,-0.0407,1.29,1.06,1.1
